In PubChem BioAssay AID493185 (National Center for Advancing Translational Sciences (NCATS), 2011):
The source made the active and inactive calls. A call without a number means that no potency is given here. Calls come from the whole dose curve; as a rule, active = well fitted activation curve with a large enough effect; inconclusive = small, poorly fitted or top-dose-only effect; inactive = no such curve, though single readings can be large or run the other way.

Assay: Counterscreen for Identifying a Potential Treatment of Ataxia-Telangiectasia: Hit Validation
Conditions: cell-free AlphaLISA/AlphaScreen artifact counterscreen, PBS only, no cells; series mostly up to 76.9 µM
Description: NIH Chemical Genomics Center [NCGC]
NIH Molecular Libraries Probe Centers Network [MLPCN]
Assay Submitter (PI): Wei Zheng and Yosef Shiloh
Ataxia-telangiectasia (A-T) is a devastating and progressive disease for which, there is no cure. Although A-T is a multisystem disease, it is stereotyped characterized by its neurological symptoms such as truncal ataxia, due to cerebellar cortical degeneration of the Purkinje and granule cells. Other symptoms of A-T are telangiectasias (dilated blood vessels), primary immunodeficiency, marked sensitivity to ionizing radiation (IR), chromosomal instability and predisposition to cancer.
The underlying genetic cause of A-T is null mutations in the ATM (A-T mutated) gene. ATM is a nuclear serine/threonine kinase that functions as a master regulator of the cellular responses to double strand breaks (DSBs) in the DNA. Upon activation by DSBs, ATM phosphorylates a plethora of downstream targets, including KAP-1 on […]. KAP-1 phosphorylation occurs shortly in response to DSBs and mediates global chromatin relaxation, which facilitates DSB repair. To screen for small molecules that will compensate for the loss of ATM in cells derived from A-T patients, we monitored KAP-1 phosphorylation as a readout for ATM-like activity using an AlphaLISA assay.
3. Library compounds, 23 nl, 76.7 - 0.61uM dilution series final concentration
4. Incubation, 60 min, 37C, 5% CO2, 95% humidity
6. Incubation, 30 min, 37C, 5% CO2, 95% humidity
7. Reagent, 1 ul, Premixed detection reagents and lysis buffer
8. Reagent, 1 ul, 0.6% Antifoam A
9. Incubation, 6 hr, 25C, 95% humidity
10. Readout, EnVision, EnVision plate reader. AlphaScreen 1536-well protocol
PBS was dispensed into medium-binding white solid-bottom tissue culture treated Kalypsys plates with a Multidrop dispenser. Detection reagent and lysis buffer was 3.75nM Rab-a-pKAP1 antibody bound to 75 ng/ul AlphaScreen SA donor bead, 3.75 nM Biot-M-a-KAP1 antibody bound to AlphaLISA protein A acceptor bead, 0.5x protease inhibitor cocktail and 0.25x PerkinElmer lysis buffer. EnVision protocol for 1536-well AlphaScreen read (30ms excitation, 100ms read), about 10 min/plate. This assay is similar to the primary screen but is without cells. It aims to identify artifacts of the assay platform and unspecific hits.
Potency is the fitted concentration of half-maximal effect.

Which Potency does the source give for `Cc1cc(C)n2nc(C(=O)OCCOc3ccc(F)cc3)nc2n1` here?
Its Potency is “inactive”.

For `c1ccc2c(c1)nc(Nc1ccc(N3CCCCC3)cc1)c1nncn12`, which Potency is on record?
The Potency was “inactive”.

For `O=C(NCc1ccccc1)c1cccnc1Sc1ccccc1`, which Potency is on record?
The Potency was “inactive”.

With `C[C@@H]1Cc2c(O)c(O)cc(O)c2C(=O)O1` as the compound, how does the Potency read?
The Potency was “inactive”.

For `O=C(CN1CCN(Cc2ccccc2)CC1)Nc1ccc(Cl)cc1`, which Potency is on record?
The Potency was “inactive”.

For `CC(Oc1ccccc1)C(=O)Nc1cccc(NC(=O)c2ccco2)c1` (stereo not given), which Potency is on record?
Its Potency is “inactive”.

Which Potency does the source give for `Cc1ccc(C)c(-n2c(SCC(=O)NC(C(=O)O)C(C)C)nnc2-c2cccc(Cl)c2)c1` (stereo not given) here?
The Potency was “inactive”.

With `Cc1cccc(NC(=O)/C(C#N)=C/c2ccc(F)cc2)n1` as the compound, how does the Potency read?
Its Potency is “inactive”.

With `CCOC(=O)c1c(CSc2ccsc2)n(C)c2cc(Br)c(O)c(CN(C)C)c12` as the compound, how does the Potency read?
Its Potency is “inactive”.

With `CCN1CCN(CC(=O)Nc2ccc(C(C)=O)cc2)CC1` as the compound, how does the Potency read?
Its Potency is “inactive”.

Which Potency does the source give for `Cc1ccnc(NC(=O)c2ccccc2NC(=O)c2ccccc2)c1` here?
Its Potency is “inactive”.

Which Potency does the source give for `COc1ccc(C2NC(=S)NC3=C2N2CCC3CC2)cc1` (stereo not given) here?
The Potency was “inactive”.

For `COCCCNC(=O)c1c[nH]c2ccc(S(=O)(=O)N(C)c3ccccc3C)cc2c1=O`, which Potency is on record?
Its Potency is “inactive”.

With `CC(C)(C=O)C1=CC(=O)c2ccccc2C1=O` as the compound, how does the Potency read?
The Potency was “inactive”.

For `O=C1NC(=Nc2ccccc2)CS1`, which Potency is on record?
Its Potency is “inactive”.

Which Potency does the source give for `CCCN1CN(c2ccccc2)C(=S)N(c2ccccc2)C1` here?
Its Potency is “inactive”.

For `Cn1cc(/C=N/NC(N)=S)c2ccccc21`, which Potency is on record?
Its Potency is “inactive”.

For `O=C(c1nn2c(C(F)(F)F)cc(-c3ccc(F)cc3)nc2c1Cl)N1CCOCC1`, which Potency is on record?
The Potency was “inactive”.

With `CCC(=O)NC1=C(Cl)C(=O)C(NC(=O)CC)=C(Cl)C1=O` as the compound, how does the Potency read?
The Potency was “inactive”.

With `CN(C)c1cc(Nc2ccc(O)cc2)c([N+](=O)[O-])c2nonc12` as the compound, how does the Potency read?
The Potency was “inactive”.

With `CCOC(=O)Cn1c(-c2ccccc2)cc(SC)c(C#N)c1=O` as the compound, how does the Potency read?
Its Potency is “inactive”.

With `COc1cc(/C=C2\SC(=S)N(C(C(=O)O)c3ccccc3)C2=O)ccc1O` (stereo not given) as the compound, how does the Potency read?
Its Potency is “inactive”.

With `O=C(CCC(=O)c1ccc(F)cc1)Nc1cccc(Br)c1` as the compound, how does the Potency read?
Its Potency is “inactive”.

For `COc1ccc2c(c1)cc(C(=O)N[C@H](C(=O)N1CCC(C(=O)O)CC1)C(C)C)n2C`, which Potency is on record?
Its Potency is “inactive”.

For `C=CCC(CC)C(=O)NC(=O)N1CCCc2ccccc21` (stereo not given), which Potency is on record?
The Potency was “inactive”.

For `COc1ccc(-c2csc(-c3ccc(O)cc3)n2)cc1`, which Potency is on record?
Its Potency is “inactive”.

For `CCCCN(c1nc2ccccc2nc1Cl)S(=O)(=O)c1ccc(C)cc1`, which Potency is on record?
Its Potency is “inactive”.

For `COc1ccccc1N1CCN(C(=O)c2cc(=O)c3c(C)cc(C)cc3o2)CC1`, which Potency is on record?
Its Potency is “inactive”.

With `C(=N\Nc1ccccn1)/c1c[nH]c2ccccc12` as the compound, how does the Potency read?
The Potency was “inactive”.

For `CNC(=S)N/N=C/c1ccc2c(c1)OCCO2`, which Potency is on record?
The Potency was “inactive”.

With `COc1ccc(N2CCN(C(=O)c3cc4cc(Cl)ccc4[nH]3)CC2)cc1` as the compound, how does the Potency read?
Its Potency is “inactive”.

With `CC(C)(C)C1CCC2(CC1)SCC(=O)N2c1ccccc1` (stereo not given) as the compound, how does the Potency read?
Its Potency is “inactive”.

Which Potency does the source give for `CC(C)c1ccc(-c2cc(C(=O)N3CCOCC3)c3cc(Br)ccc3n2)cc1` here?
Its Potency is “inactive”.

With `COc1ccc(Oc2ncnc3c2oc2ccc(Br)cc23)cc1` as the compound, how does the Potency read?
Its Potency is “inactive”.

For `COc1cccc(OC)c1C(=O)NC(=O)Nc1c(C)cccc1C`, which Potency is on record?
Its Potency is “inactive”.

With `CN(C)Cc1ccc(F)cc1Sc1cc(Cl)ccc1Cl` as the compound, how does the Potency read?
The Potency was “inactive”.

Which Potency does the source give for `CCC(=O)Nc1ccc(S(=O)(=O)c2ccc(NC(=O)CC)cc2)cc1` here?
Its Potency is “inactive”.

Which Potency does the source give for `Cc1nc(SCC(=O)Nc2cc(C(N)=O)cc(C(N)=O)c2)c2c(C)c(C)sc2n1` here?
Its Potency is 51.9 µM (active).

With `CC1=C/C(=C\C=C(C#N)C#N)N(C)c2ccccc21` as the compound, how does the Potency read?
Its Potency is “inactive”.

For `Cc1cc(C)c2c(Cn3ccnc3)cc(=O)oc2c1`, which Potency is on record?
Its Potency is “inactive”.
